Compound activity (PubChem BioAssay)
IP6K1 inhibitor: inhibitors of human IP6K1 | IP6K1 kinase, ADP-Glo luminescence, 2 h; active compounds read low | activity change, % (series mostly up to about 58 µM) | hit rate 0.81% among 140,000 | Q92551; in the data active means activity change below about -25%; further: on the % scale 0 is the no-effect control and ±100 the full control effect
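ADP-Glo luminescence measures ADP made by human IP6K1 during a 2 h RT reaction with ATP/IP6 (mix at 1.3 mM/130 uM); top library doses 57.5 and 19.1 uM final.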
KDM5B inh: blocks human KDM5B histone demethylase activity | AID 1347165 | hit rate 2.6% among 220,000 | KDM5B demethylase, FDH-coupled NADH fluorescence (FDH is formaldehyde dehydrogenase) | Potency, µM (top dose mostly 57.7 µM), actives largely listed as inhibitors | Q9UGL1; active means well fitted inhibition curve with a large enough effect; inconclusive means small, poorly fitted or top-dose-only effect; inactive means no such curve, though single readings can be large or run the other way; further: potency means the concentration at half of the fitted maximal effect; 0% is about no effect; nearly all actives have a fitted effect of over 70% in size
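KDM5BΔAP (200 nM final) in 50 mM HEPES pH 7.5, 0.01% Tween-20 was preincubated 10 min at RT with compound over a concentration range. Substrate mix (H3K4me3 12.5 µM, α-KG 25 µM, Fe²⁺, ascorbate, NAD⁺, FDH) was added, and NADH fluorescence change over 30 min gave dose-response curves.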
* = called active by the depositor; i = inactive; ? = inconclusive; . = no result shown; ! = not confirmed by another sample. Only some compounds are listed: those with a hit (about 2.8% of all), similar ones and a draw of the others.

SMILES	IP6K1 inhibitor	KDM5B inh
COc1ccc(-c2cc(C(=O)NCc3cccnc3)c3c(c2)N(C)CCO3)cc1OC	-5.8	?
CN(c1ccccc1)c1cc(=O)c2ccnc(-c3ccncc3)c2o1	-23.1	i
COc1ccccc1C(=O)N[C@H]1[C@H](O)[C@H](O)C[C@@H]1c1ccc(N2CCOCC2)nc1	-3.6	?
Cc1ccc(C(=O)Nc2ccc3oc(-c4ccccc4C)cc(=O)c3c2)cc1	.	i
Clc1cnccc1CN1CCNc2cnc(-c3ccccc3)cc2C1	1.1	?
COCCNC(=O)c1cc(-c2ccccc2F)nc2c1cnn2C	-9.8	.
c1coc(-c2nc3nccc(-c4ccc5c(c4)OCCCO5)n3n2)c1	-9.8	28.2µM*
CCOC(=O)c1ccc(N2CCN(C(=O)C3=CC(C)(C)COc4ccc(OC)cc43)CC2)cc1	26.1	.
Cn1c(SCc2nc(-c3ccc(C(F)(F)F)cc3)no2)nc2ccsc2c1=O	.	i
CN1Cc2cccn2CC1CNC(=O)c1nccn1C (stereo unspecified)	-1.0	14.1µM*
CCn1cc(-c2cc3c(cn2)CN(Cc2ccncc2)CCN3)cn1	-19.3	31.6µM*
COc1cccc(CNC(=O)Cn2c(N3CCc4ccccc4C3)nc(C)cc2=O)c1	10.9	35.5µM*
CC1C(=O)N2CCCc3cc(S(=O)(=O)N(Cc4ccccc4)c4ccccc4)cc1c32 (stereo unspecified)	.	i
Cc1ccc(S(=O)(=O)N(C)CCc2noc(-c3ccccc3F)n2)c2nsnc12	.	i
Cn1cnc2cc(-c3cccc4[nH]ncc34)cc(C(=O)NCc3cccnc3)c21	-2.6	39.8µM*
COc1ccc(-c2ccc3nnc(CNC(=O)c4ccc(C)c(C)c4)n3n2)cc1	15.0	25.1µM*
O=C(NCc1ccccn1)C1CCN(Cc2ccccc2-c2cccnc2)CC1	12.0	.
O=C(N[C@H]1CO[C@H]2[C@@H]1OC[C@@H]2n1cc(-c2ccccc2)nn1)c1ccc(C(F)(F)F)cc1	-12.7	i
COc1cccc(C(=O)COC(=O)C2C3CC4C(OC(=O)C42)C3Br)c1 (stereo unspecified)	.	i
COc1ccc(-c2ccc(C(=O)N3CCN([S+](=O)([O-])c4c(C)noc4C)CC3)cc2)nn1	1.1	.
COc1ccc(-c2nn(-c3ccc(F)cc3)c(OC(C)=O)c2-c2ccc(NC(C)=O)cc2)cc1OC	28.7	20µM*
O=C(NCc1ccc(F)cc1)C1CCCCN1Cc1ccc(-c2ccsc2)cc1 (stereo unspecified)	-7.2	.
Cc1cccc(C2CCCN2C(=O)Nc2ccc(Br)c(C)c2)c1 (stereo unspecified)	.	i
COc1ccccc1Cn1c(=O)c(C(=O)NC(C)c2ccc(F)cc2)nc2cccnc21 (stereo unspecified)	13.6	.
COc1ccc(CCNC(=O)c2cccnc2N2CC3CC(C2)[C@H]2CCCC(=O)N2C3)cc1OC (stereo partly specified)	18.8	?
SMILES	IP6K1 inhibitor	KDM5B inh
COc1ccc(N(Cc2nc3nc(C)cc(=O)n3[nH]2)C(=O)c2ccccc2F)cc1	.	i
N#Cc1cccc(-c2ccnc(N[C@H]3CO[C@H]4[C@@H]3OC[C@H]4OC(=O)Nc3ccccc3)n2)c1	8.2	i
Cc1ccccc1C(=O)NCCNC(=O)c1cccc(-c2ncccc2C#N)c1	5.1	.
COc1ccc(CCC(=O)N2CCCC(Cn3c(C)cnc3-c3ccncc3)C2)cc1 (stereo unspecified)	15.4	.
CN(C)C(=O)c1ccc2cc[nH]c2n1	-2.9	126µM*
Cc1ccc(-c2cn3cc(C(=O)N4CCCCC4)nc3s2)cc1	6.9	.
COc1ccccc1-c1cc(C(=O)NCCc2ccccc2F)nn2cnnc12	7.4	.
CCNC(=O)NCC1CCN(Cc2cc(Cl)cc(Cl)c2)C1 (stereo unspecified)	-6.2	i
O=C(NCc1nnc2c(-c3nc(C4CC4)no3)cccn12)C1CCCC1	0.5	28.2µM*
Cc1ccc(CNC(=O)C(=O)c2c[nH]c3ccccc23)cc1	.	i
Cc1ccccc1C(=O)N1CC2(Cc3ccccc3N([S+](C)(=O)[O-])C2)C1	-8.8	25.1µM*
Cc1cccc(N2CCN(C(=O)c3noc(-c4ccc5c(c4)OCO5)n3)CC2)c1	3.3	?
COc1cc(-c2ccnc3nc(-c4cccs4)nn23)cc(OC)c1OC	1.3	14.1µM*
Cc1cc2oc(C(=O)NCC(c3cccs3)N3CCOCC3)cc(=O)c2cc1Cl (stereo unspecified)	.	i
Cc1ccccc1C(=O)NC1CCN(Cc2cccc(-c3ccc(F)c(F)c3)c2)CC1	7.7	.
Cc1nonc1C1CCCN1c1ccc(-c2nc(COc3ccccc3)no2)cn1 (stereo unspecified)	-11.0	28.2µM*
Cc1ccc(Oc2ccc(NC(=O)C3CCCCC3)cc2)cc1	.	i
CCC(=O)N1CCc2c(sc3ncnc(NCCc4ccccc4)c23)C1	-9.2	i
COc1ccc(C(CNC(=O)c2n[nH]c(=O)c3ccccc23)N2CCCC2)cc1 (stereo unspecified)	.	i
O=C(CC1CCCCC1)NCc1nnc2c(-c3nc(C4CC4)no3)cccn12	12.1	15.8µM*
CC(C)Cn1nc(C(=O)NCc2ccc(C(=O)O)cc2)c2ccccc2c1=O	.	i
Cc1noc(-c2ccn3c(CNC(=O)c4ccccc4F)nnc3c2)n1	25.8	i
CCNC(=O)N1Cc2[nH]cnc2C[C@H]1c1nc(-c2ccc(F)c(Cl)c2)no1	-2.7	39.8µM*
COc1cc(C(=O)NCc2nc3ccccc3n2C)cc(OC)c1OC	.	i
O=[S+]([O-])(c1ccc(Cl)cc1)c1nnn2c1nc(NCc1ccncc1)c1ccccc12	-2.4	89.1µM*
SMILES	IP6K1 inhibitor	KDM5B inh
CC(O)C(NC(=O)c1cc(Cl)ccc1F)C(=O)O (stereo unspecified)	.	i
CN(C)c1nccnc1OC1CCN(C(=O)NCCc2ccccc2)C1 (stereo unspecified)	2.5	i
CCCCCCCCCCCCS(=O)CC(O)CCl (stereo unspecified)	.	i
CC(C)NC(=O)NC(C)c1cccc(Cl)c1 (stereo unspecified)	.	i
Cc1cc(N2CCCN(c3nccc(-c4c(C)nn(C)c4C)n3)CC2)ccn1	0.3	28.2µM*
O=C(c1cccnc1)N1CCN(c2nnc3ccc(Cl)cn23)CC1	6.6	15.8µM*
COCC(=O)NC1CCN(c2nccc(Nc3ccc(C)cc3)n2)CC1	-5.5	.
Cc1ccsc1C(=O)N1CC[C@@H]2COCCN(Cc3ccncc3)[C@@H]2C1	19.2	.
COCC1CCN(c2ccc(-c3nc(-c4ccccc4C)no3)cn2)C1 (stereo unspecified)	18.2	31.6µM*
O=C1NCCCCCCN(Cc2ccc(F)c(F)c2)[C@H]2CCC[C@@H]12	7.6	12.6µM*
O=C1c2c(nc(CNCc3cnccn3)n2Cc2ccccc2)NCCN1Cc1cccc(Cl)c1	-12.2	25.1µM*
COc1ccc(CCc2nc3nccc(-c4ccncc4)n3n2)cc1OC	-8.6	i
COc1ccc(-c2nc(C(=O)N3CCCC3)n3ccccc23)cc1	7.7	?
Cc1nc(S(=O)(=O)N2CCC(C(=O)N3CCN(c4ccc(Cl)cc4)CC3)CC2)cn1C	.	i
CCCn1c(=O)n(CCC(=O)Nc2c(C)cccc2C)c2ccccc21	.	i
CCn1c(CO)nnc1C1CC(NC(=O)c2cnn3cc(C)cnc23)C1 (stereo unspecified)	12.7	28.2µM*!
CCOCCCNc1oc(/C=C/c2cccc(OC)c2)nc1C#N	.	i
